The text below walks through data of PubChem BioAssay AID793 (The Scripps Research Institute Molecular Screening Center, 2007).

Where “and” joins values, the source holds several entries; their conditions need not be identical. Identical values can stand only once. In all, about 140,000 compounds went through this assay and about 1,400 (1%) were called active. No stated cut-off is given here; in the data, active means inhibition above about 17%; inactive means the rest. For the sample, actives were picked, then their nearest neighbours and some compounds at random. Some structures have more than one record in an assay (separate samples or runs), and their calls can disagree.

The target of this experiment is Neuropeptide Y receptor type 2 (Homo sapiens) (UniProt P49146). As to the kind of experiment: blockers of human neuropeptide Y Y2 receptor – cell-based, primary screen (AID 793).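 Further: 0% = vehicle with agonist challenge and 100% = reference antagonist with challenge.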 Particulars: NPY-Y2 expressing cells, antagonist mode; at 2.7 µM; stronger effect = higher value.
Sequence of Neuropeptide Y receptor type 2 (Homo sapiens) (P49146 whole entry, looked up): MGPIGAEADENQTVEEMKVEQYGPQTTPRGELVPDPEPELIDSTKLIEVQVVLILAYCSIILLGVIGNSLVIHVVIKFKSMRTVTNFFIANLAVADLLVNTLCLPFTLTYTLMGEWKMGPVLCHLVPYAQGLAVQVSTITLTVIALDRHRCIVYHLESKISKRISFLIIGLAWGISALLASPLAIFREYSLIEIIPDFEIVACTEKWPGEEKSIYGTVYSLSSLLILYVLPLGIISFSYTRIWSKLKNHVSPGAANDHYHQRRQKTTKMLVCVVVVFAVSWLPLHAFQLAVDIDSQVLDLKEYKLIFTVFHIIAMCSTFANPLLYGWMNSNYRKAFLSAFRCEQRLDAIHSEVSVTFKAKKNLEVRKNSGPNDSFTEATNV
For `COc1ccc(-c2noc(-c3ccc(C)cc3)n2)cc1`, the inhibition (in general, the change of the read-out against control, counted positive when it falls) is 2.85% (inactive).

Turning to `O=C(CSc1nc2ccccc2o1)N1c2ccccc2Sc2ccc(Cl)cc21`, the inhibition is 6.15% (inactive).

With `CC(NC(=O)c1cccc2ccccc12)c1ccc2c(c1)CCCC2` (stereo unspecified), the inhibition is 5.32% (inactive).

`CCOC(=O)Cc1csc(SCC(=O)NC(C)C23CC4CC(CC(C4)C2)C3)n1` (stereo unspecified): the inhibition was 5.04% (inactive).

With `Cc1ccc(C(C(=O)NCc2ccco2)N(CC2CCCO2)C(=O)Cn2nnc3ccccc32)cc1` (stereo unspecified), the inhibition was 5.64% (inactive).

Take `CCN1CCN(c2c(Cl)cccc2NC(=O)c2ccc(Br)o2)CC1`: the inhibition was 31.1% (active).

Take `COc1ccc(C)c(Cn2c(-c3nonc3N)nc3ccccc32)c1`: the inhibition is 17.5% (active).

In the case of `O=C(Nc1nnc(SCc2ccc(Cl)cc2Cl)s1)C1COc2ccccc2O1` (stereo unspecified), the inhibition was -1.05% (inactive).

On to `CC1CCCN(CCOCCOc2ccccc2-c2ccccc2)C1` (stereo unspecified), for which the inhibition was 10.5% (inactive).

For the molecule `Cc1nccn1CC(=O)N/N=C/c1ccc(O)c(O)c1`, the inhibition is 0.1% (inactive).

On to `O=C(CNC(=O)C(c1ccccc1)c1ccccc1)N/N=C\c1ccc2c(c1)OCO2`, for which the inhibition is 9.72% (inactive).

`CCOc1ccc(S(=O)(=O)NCC2CCCO2)cc1` (stereo unspecified): the inhibition was 2.22% (inactive).

As for `CCC(c1nnnn1C1CCCC1)N(Cc1cccs1)Cc1cc2cccc(C)c2[nH]c1=O` (stereo unspecified), the inhibition is 18% (active).

Consider `CCCn1c(C(O)c2cc(OC)ccc2OC)nc2ccccc21` (stereo unspecified), for which the inhibition is 4.69% (inactive).

In the case of `COc1ccc(-c2oc3ncn(Cc4ccco4)c(=N)c3c2-c2ccc(OC)cc2)cc1`, the inhibition is 18.1% (active).

`CC(C)CNC(=S)NC(=O)c1ccc(Cl)cc1`: the inhibition is 6.88% (inactive).

Regarding `Cc1ccc(C(=O)C[n+]2cc(-c3ccccc3)n3c2CCCCC3)cc1`, the inhibition is 13.7% (inactive) and 24.1% (active).

In the case of `COc1ccc(C(=O)CSc2nnc(COc3ccccc3)n2Cc2ccco2)cc1`, the inhibition was 16.4% (inactive).

For the molecule `O=C(Nc1cn(-c2ccccc2)nc1-c1ccccc1)c1ccccc1`, the inhibition was 9.26% (inactive).

On to `Nc1nonc1-c1nc2ccccc2n1Cc1ccc(F)cc1`, for which the inhibition is 18.1% (active).

On to `COc1ccc(C2CC(=O)Nc3sc(=N)c4c(N)c(C#N)c(N)nc4c32)cc1OC` (stereo unspecified), for which the inhibition was 86.1% (active).

Turning to `OCCCN1c2ccccc2Nc2nnc(-c3ccccc3)cc21`, the inhibition was 3.77% (inactive).

As for `COc1ccc(-c2csc3ncnc(Oc4ccc5c(C)cc(=O)oc5c4)c23)cc1`, the inhibition was 6.66% (inactive).

For the molecule `COc1ccc(NC(=O)c2cccc(NC(=O)c3ccco3)c2)c(OC)c1`, the inhibition is 3.21% (inactive).

`COc1ccc(/C(N)=N/OC(=O)Cc2ccccc2)cc1`: the inhibition is 4.03% (inactive).

`CCOc1ccc(C(O)Cc2nc3ccccc3n2C)cc1` (stereo unspecified): the inhibition was 0.15% (inactive).

With `COc1ccc(/C=C/C(=O)c2cc(Br)ccc(=O)c2O)cc1`, the inhibition was 5.15% (inactive).

As for `O=C(NCCOc1ccccc1)c1ccccc1`, the inhibition is 0.21% (inactive).

As to `O=C(CN1C(=O)NC(Cc2ccccc2)(Cc2ccccc2)C1=O)NCC1CCCCC1`, the inhibition is 80.5% (active).

With `COC(=O)c1ccc(CSc2nncn2C)cc1`, the inhibition is 3.48% (inactive).

On to `CN1CCN(C(=O)Cn2c(C(F)(F)F)nc3ccccc32)CC1`, for which the inhibition was -1.96% (inactive).

With `Cc1ccc(OCC(=O)Nn2cnc3ccccc32)cc1`, the inhibition is 2.86% (inactive).

For the molecule `CN(C)CCNC(CC(=O)Nc1ccc(Cl)c(Cl)c1)C(=O)O` (stereo unspecified), the inhibition is 0.54% (inactive).

On to `CCOC(=O)C1=C(C)NC(=O)NC1c1ccccc1` (stereo unspecified), for which the inhibition was 0.94% (inactive).

Take `COc1ccc(Cn2c(-c3ccc(Cl)cc3)c[n+]3ccccc23)cc1`: the inhibition is 1.35% (inactive).

Regarding `COc1ccc(-c2nn(-c3ccccc3)cc2/C=N/Nc2ccccn2)cc1OC`, the inhibition was 9.59% (inactive).

For `C/C(=N\NC(=O)CNC(=O)C(c1ccccc1)c1ccccc1)c1ccc(C)cc1`, the inhibition was 1.86% (inactive).

Regarding `S=C(NCC1COc2ccccc2O1)Nc1ccc(Br)cc1` (stereo unspecified), the inhibition was 6.55% (inactive).

As for `CCCCC1S/C(=N/N=C/c2cccs2)NC1=O` (stereo unspecified), the inhibition was 2.47% (inactive).

On to `COc1cccc(NC(=O)Cc2ccc(C)cc2)c1`, for which the inhibition is 3.66% (inactive).

For the molecule `O=C(Nc1ccccc1N1CCCCC1)c1cccc(F)c1`, the inhibition is 8.36% (inactive).

On to `COC(=O)c1ccc(CSc2nc3cc(Cl)ccc3o2)cc1`, for which the inhibition was 21.5% (active).

For `COC(=O)C1NN=C(C(=O)c2ccc(Br)cc2)C1c1cccc(Br)c1` (stereo unspecified), the inhibition was 0.05% (inactive).

As to `Cc1ccc(S(=O)(=O)c2ccc(Cl)cc2)cc1S(=O)(=O)NC(C(=O)O)C(C)C` (stereo unspecified), the inhibition was -0.6% (inactive).

As to `COc1ccccc1N1CCN(CC(=O)NC(=O)NCc2ccco2)CC1`, the inhibition is 2.56% (inactive).

In the case of `COc1ccc(S(=O)(=O)NC(C)C)cc1C(=O)NC1CCCCC1`, the inhibition is 5.96% (inactive).

Consider `CCCc1nc(SCC(=O)Nc2ccccc2OC)c2c(=O)n(C)c(=O)n(C)c2n1`, for which the inhibition is 21.6% (active).

As to `Cc1cnc(NC(=O)CSc2nnc(-c3ccc(Cl)cc3Cl)n2N)s1`, the inhibition is 0.61% (inactive).

With `Brc1ccc(-c2csc(N/N=C/c3ccc4c(c3)OCO4)n2)cc1`, the inhibition is -1.38% (inactive).

Turning to `CC(C)C(c1nnnn1CCc1ccccc1)N1CCN(C(=O)c2ccco2)CC1` (stereo unspecified), the inhibition was 3.59% (inactive).

`Cc1cc(-c2n[nH]c(=S)n2-c2ccc(C)c(C)c2)no1`: the inhibition was 3.33% (inactive).

For `N#Cc1c(NC(=O)CCCN2C(=O)c3ccccc3C2=O)oc(-c2ccccc2)c1-c1ccccc1`, the inhibition is 20.4% (active).

As to `O=[N+]([O-])c1ccc(N2CCN(c3ccc(O)cc3)CC2)c(Cl)c1`, the inhibition was -2.81% (inactive).

Turning to `CN(Cc1ccccc1)Cc1ccccc1F`, the inhibition is 1.28% (inactive).

For the molecule `O=C(CCN1C(=O)c2ccccc2C1=O)NNC(=O)c1ccc(Cl)cc1Cl`, the inhibition is 0.71% (inactive).

On to `CCOC(=O)NCc1ccc2c(c1)OCO2`, for which the inhibition was 4.28% (inactive).

In the case of `N#Cc1ccc(C(c2nnnn2CCc2ccccc2)N2CCCCCC2)cc1` (stereo unspecified), the inhibition was 17.9% (active).

On to `COCCCNCCOCCOc1ccc(Cl)cc1Br`, for which the inhibition is 3.88% (inactive).

In the case of `Cc1ccc(C(=O)CS(C)(=O)=O)cc1`, the inhibition was 4.03% (inactive).

Take `COc1ccc(/C=C/C(=O)NC(=S)NN2CCCCC2c2cccnc2)cc1` (stereo unspecified): the inhibition is 44% (active).

For the molecule `O=C(CCCCCNC(=O)c1ccccc1)N/N=C/c1ccccc1`, the inhibition is -0.13% (inactive).

Regarding `Cc1ccc(N(NC(=O)C(C)(C)O)C(=O)c2ccccc2)cc1C`, the inhibition was 2.31% (inactive).

Turning to `CCOc1ccc(NC(=S)NC(=O)/C=C/c2ccc(OC)cc2)c([N+](=O)[O-])c1`, the inhibition was 0.55% (inactive).

For the molecule `Cc1cccc(OCCNC(=O)CSc2ccc(C(F)(F)F)cc2[N+](=O)[O-])c1`, the inhibition is 12.7% (inactive).

As to `C=CCSc1nc2c(c(=O)[nH]1)C(C(C)C)C(C#N)=C(N)O2` (stereo unspecified), the inhibition is 121% (active).

On to `NC(=O)CC[C@@H]1NC(=O)[C@@H]2CCCN2C(=O)c2cc([N+](=O)[O-])cc(F)c2NCCC[C@@H](C(N)=O)NC1=O`, for which the inhibition is -1.38% (inactive).

With `O=C1CCCC(O)=C1C=NCCc1ccccc1`, the inhibition is 1.66% (inactive).

For the molecule `O=C1CC(c2ccccc2)CC(O)=C1C=NCCN1CCOCC1` (stereo unspecified), the inhibition is 0.58% (inactive).

With `COc1ccc(NC(=O)c2ccc(C#CC(C)(C)O)cc2)cc1`, the inhibition is -0.31% (inactive).

Consider `O=C(CC(=O)Nc1ccc(Cl)c(Cl)c1)N/N=C/c1ccc(O)cc1`, for which the inhibition is -3.17% (inactive).

`CC(C)n1c(C(O)c2ccccc2)nc2ccccc21` (stereo unspecified): the inhibition was 1.4% (inactive).

Take `Cn1c(=O)c2c(nc(SCC(=O)Nc3ccccc3N3CCCCC3)n2C)n(C)c1=O`: the inhibition is 3.41% (inactive).

On to `CC(=O)c1c(Nc2ccccc2)sc(C(=O)c2ccccc2)c1C`, for which the inhibition was 14.2% (inactive).

For the molecule `O=S(=O)(Cc1cc(Sc2ccccc2)nc(-c2ccccc2)n1)c1ccccc1`, the inhibition is 32.1% (active).

Turning to `N/C(=N\OC(=O)CCc1ccccc1)c1ccc(Cl)cc1`, the inhibition was 4.22% (inactive).

As to `Cc1ccccc1C(=O)NNC(=O)CN1C(=O)c2ccccc2C1=O`, the inhibition is 4.26% (inactive).

Regarding `CC(=O)Oc1ccc2c(C)c(CC(C)O)c(=O)oc2c1` (stereo unspecified), the inhibition is 2.41% (inactive).

For `Cc1cccc(N2Cc3ccccc3C2=NC(=O)c2ccc(Cl)nc2)c1`, the inhibition is 1.24% (inactive).

For the molecule `O=C(c1ccc(CSc2ccccc2)cc1)N1CCCCCC1`, the inhibition was 4.41% (inactive).

`CCCOC(=O)c1ccc(N2C(=O)c3ccccc3C2=O)cc1`: the inhibition was -1.24% (inactive).

As for `O=S(=O)(NCCSc1ccccn1)c1ccc(Cl)cc1`, the inhibition is 6% (inactive).

With `COc1cccc2c(O)cc(=O)n(C)c12`, the inhibition is 1.18% (inactive).

On to `COc1ccc(Cl)cc1-n1c(C)cc(C(=O)OCC(=O)N2CC(=O)Nc3ccccc32)c1C`, for which the inhibition is -0.44% (inactive).

On to `NC(=O)CC[C@@H]1NC(=O)[C@H](CO)NC(=O)c2cc([N+](=O)[O-])cc(I)c2NCC[C@@H](C(N)=O)NC1=O`, for which the inhibition is 0.11% (inactive).

Turning to `O=C(Nc1ccccc1)N1CCN(Cc2ccccc2)CC1`, the inhibition is 0.29% (inactive).

On to `CCOc1ccccc1NC(=O)CCc1ccc(C)o1`, for which the inhibition was 1.25% (inactive).

Consider `Cc1nc(Cl)c2oc3ccccc3c2n1`, for which the inhibition is 4.04% (inactive).

On to `COc1ccc(-c2noc(CSc3ccc(C)cc3)n2)cc1`, for which the inhibition was 16.5% (inactive).

For the molecule `Cc1ccc(O)c(CNc2nc3ccccc3n2C)c1`, the inhibition was -2.2% (inactive).

On to `COc1ccccc1Oc1ccc(N/C=C2/CCCC2=O)cc1`, for which the inhibition is 2.93% (inactive).

Regarding `Cc1nnc(NC(=O)/C=C/c2ccco2)s1`, the inhibition is 10.7% (inactive).
